From PubChem BioAssay (NCI)
About 83,000 compounds went through this panel and 20% of them were active in at least one assay; those are over-represented in the sample as a whole.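 Values shown are percent growth following 48 h exposure of cells in 96-well plates to a single concentration of compound; below 10 was considered active.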 Calls of active or inactive are those of the source.

Test system: UO-31 renal
Assay: NCI-60 one-dose screen, 48 h (100 = growth as untreated, 0 = no growth, -100 = all killed)
Conditions: 10 µM unless noted
Experimental: Growth inhibition of the UO-31 human tumor cell line is measured as a screen for anti-cancer activity. Cells are grown in 96 well plates and exposed to the test compound for 48 hours. Compounds are tested at a single concentration, which is 10^-5 M for most compounds. The reported endpoint is percent growth (GI% or GIPRCNT), where numbers from 0 - 100% represent growth inhibition, and numbers from -100% - 0 represent cell death. For example, a value of 40 represents 60% growth inhibition. A value of 0 means no net growth occurred over the course of the experiment. A value of -40 indicates 40% of cells at the beginning of the experiment died by the end of the experiment. A value of -100 means all cells are dead at the end of the experiment.
NCI-60 Human Tumor Cell Lines Screen was performed using the standard one-dose NCI protocol, which is described in more detail at https://dtp.cancer.gov/discovery_development/nci-60/default.htm.
Compounds with GIPRCNT values below 10 were considered active. Activity score was based on GIPRCNT using the following formula: […]
Score is 0 for GIPRCNT values of 100 or above, 50 for GIPRCNT values of 0, and 100 for GIPRCNT values of -100.

| SMILES | growth |
| --- | --- |
| Oc1ccc(Cc2ccc(O)c(C3CC(c4ccc(Cl)cc4)=NN3)c2)cc1C1CC(c2ccc(Cl)cc2)=NN1 (stereo not given) | -22.4% (active) |
| O=C(O)c1ccccc1C(=O)OC1CCCC2CCCC21 (stereo not given) | 104% (inactive) |
| O=C(Nc1ccc(Oc2ccc(NC(=O)Nc3ccc([N+](=O)[O-])cc3)cc2)cc1)Nc1ccc([N+](=O)[O-])cc1 | -4.36% (active) |
| Cc1c(C(N)=O)sc2c1C(=O)N(Cc1ccccc1)C1=NN=C(c3ccc(Cl)cc3)CN12 | 26.3% (inactive) |
| CC[N+](CC)(CCOCCOCC[N+](CC)(CC)Cc1ccc([N+](=O)[O-])cc1)Cc1ccc([N+](=O)[O-])cc1 | 68.5% (inactive) |
| Cn1cc(-c2csc(-c3cn(C)c4ncccc34)n2)c2cc(F)cnc21 | 99.1% (inactive) |
| CO[C@H]1/C=C/O[C@@]2(C)Oc3c(C)c(O)c4c(O)c(c(/C=N/N5CCN(C)CC5)c(O)c4c3C2=O)NC(=O)/C(C)=C\C=C\C(C)[C@H](O)[C@@H](C)[C@@H](O)[C@@H](C)[C@@H](OC(C)=O)[C@@H]1C (stereo not given in full) | 88% (inactive) |
| Cc1c(C)c(N2C(=O)C=CC2=O)c(C)c(C)c1N1C(=O)C=CC1=O | 53.7% (inactive) |
| CC(=O)NC1(C(=O)O)CCCC1 | 99.9% (inactive) |
| C/C(=C\CCc1ccsc1)CC/C=C(\C)CCCN1CCC(CO)CC1 | 23.4% (inactive) |
| Cc1cc(C(=O)O)c(C)cc1C(=O)O | 73.5% (inactive) |
| Cc1ccc2c(c1)C(=O)/C(=C/c1ncc([N+](=O)[O-])n1C)O2 | -39.7% (active) |
| COc1ccc(-c2cc(Cc3cccs3)c(=O)n(Cn3ccc4ccccc43)n2)cc1 | 83% (inactive) |
| COc1ccc(/C=C/C(=O)Nc2cccnc2Nc2ccc(F)cc2)cc1 | 95.4% (inactive) |
| O=C(Nc1ccc(Cl)cc1)Nc1ccc(Nc2nncc3ccccc23)cc1 | 19% (inactive) |
| C=C(C)[C@@H]1C[C@H](O)Cc2cc(Cl)cc(Cl)c2N1 | 81.4% (inactive) |
| CC1SC(c2c(Cl)cccc2Cl)N(NC(=O)c2[nH]c3ccc(F)cc3c2-c2ccccc2)C1=O (stereo not given) | -17.6% (active) |
| CCOC(=O)/C(=C/c1ccccc1)C(=O)c1ccccc1 | 53.1% (inactive) |
| Fc1ccc(-c2nnc(-c3c(-c4ccc(F)cc4)nc4ncccn34)o2)cc1 | 77.8% (inactive) |
| C=CC1=C(C(=O)O)N2C(=O)[C@@H](NC(=O)/C(=N\O)c3csc(N)n3)[C@H]2SC1 (stereo in doubt) | 91.7% (inactive) |

| SMILES | growth |
| --- | --- |
| O=C(Nc1ccc(OCc2nnc(-c3ccccc3)o2)c(F)c1)Nc1ccc(Cl)c(C(F)(F)F)c1 | -19% (active) |
| COc1ccc2c(c1)/C(=C\c1c[nH]c3ccc(F)cc13)C(=O)N2 | 57.8% (inactive) |
| C=CCOc1ccc2c(c1)CC[C@@H]1[C@@H]2CC[C@@]2(C)[C@H]1CC[C@]2(C)O | 92.6% (inactive) |
| CC1CC(C)/C(=N/NC(N)=O)C(C(O)CC2CCC(=O)NC2=O)C1 (stereo not given) | 15.9% (inactive) |
| CCCCCCCCCCCCCCCCCc1nccn1CCO | 47.5% (inactive) |
| COc1ccc(-c2cc(Cc3cccs3)c(=O)n(Cn3cncn3)n2)cc1 | 86.4% (inactive) |
| O=C(Nc1cccc(-n2cc(-c3ccncc3)c(-c3ccc(O)c(Cl)c3)n2)c1)Nc1ccc(Cl)c(C(F)(F)F)c1 | -18.9% (active) |
| COC(=O)[C@]12CC[C@@H](C)[C@H](C)[C@@H]1C1=CC[C@@H]3[C@@]4(C)C=C(O)C(=O)[C@@]5(C)COC(=C54)C[C@@]3(C)[C@]1(C)CC2 | -50.2% (active) |
| CCN(CC)CCOc1ccc(C2=C(c3ccccc3)CCc3cc(OC)ccc32)cc1 | -76.7% (active) |
| O=C(NCCc1ccccc1)C1CCC(=O)N1Cc1ccc(Br)cc1 (stereo not given) | 92.6% (inactive) |
| CC(C)(C)c1cc(O)c(O)c(C(C)(C)C)c1 | 27.3% (inactive) |
| Nc1nc(SCC2(CCl)COC2)c2[nH]cnc2n1 | 75.9% (inactive) |
| COC(=O)[C@]1(C(C)C)N[C@H](c2cn(-c3ccccc3)nc2-c2ccccc2)[C@@H]2C(=O)N(c3ccc(Cl)cc3)C(=O)[C@@H]21 | 59.5% (inactive) |
| CCOC(Cc1c(N)[nH]c(=S)[nH]c1=O)OCC | 86% (inactive) |
| OCc1nnn(-c2ccccc2)c1CO | 89.4% (inactive) |
| COc1cc2c(C#N)n3c(c2cc1OC)C(=O)C(c1ccccc1)Oc1ccccc1-3 (stereo not given) | 15.8% (inactive) |
| Oc1[nH]c2ccc(Cl)cc2c1/C=c1/ccc2c(c1)N=C(c1ccc(C(F)(F)F)cc1)N=2 | 62.2% (inactive) |
| COc1cc(OC)c2cc(C(=O)O)c(=O)oc2c1 | 80.7% (inactive) |
| O=C(c1ccccc1)c1ccco1 | 88.7% (inactive) |
| Cc1ccc(C=C2C(Cl)=C(Cl)C(Cl)=C2Cl)cc1 | -88% (active) |
